LEDGF integ inh: blockers of LEDGF/p75-dependent integrase strand transfer – biochemical, TR-FRET, high throughput, primary screen. HIV-1 integrase (with human LEDGF/p75). TR-FRET IN-LEDGF/p75 DNA integration, Eu/Cy5. inhibition, % at 3.7 µM. 370,000 tested, 0.64% active;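 active = inhibition above the screen-wide mean plus 3 SD, cut at about 13% in these data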;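 also: signal is the Cy5 over europium emission ratio at 671 and 618 nm; 0% = plate median of compound wells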
MBD2 inh: inhibitors of MBD2 binding to methylated DNA, primary screen, biochemical, TR-FRET, DNA-binding domain, human. 370,000 tested, 0.31% active. MBD2 binding to methylated oligonucleotide. inhibition, % at 4.4 µM. AID 686964, 2013. Methyl-CpG-binding domain protein 2 (Homo sapiens), Q9UBB5; in the data active = inhibition above about 13%
Target sequence (Q9UBB5 whole entry, looked up, the tested form may be a part): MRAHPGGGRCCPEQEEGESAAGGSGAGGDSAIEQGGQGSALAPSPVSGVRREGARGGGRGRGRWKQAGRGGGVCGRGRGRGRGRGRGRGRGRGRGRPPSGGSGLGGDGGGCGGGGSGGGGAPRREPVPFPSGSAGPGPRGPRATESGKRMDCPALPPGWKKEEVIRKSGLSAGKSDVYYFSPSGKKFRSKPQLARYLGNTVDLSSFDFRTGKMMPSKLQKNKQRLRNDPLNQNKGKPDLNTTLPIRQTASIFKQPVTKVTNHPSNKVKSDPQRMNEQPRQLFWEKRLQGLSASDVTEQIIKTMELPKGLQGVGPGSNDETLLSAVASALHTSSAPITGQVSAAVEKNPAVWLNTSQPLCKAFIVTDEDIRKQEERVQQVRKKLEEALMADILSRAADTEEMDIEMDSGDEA
rCAG binder: binders of r(CAG) RNA repeats, primary screen, biochemical, fluorescence. r(CAG) RNA repeat, TO-PRO-1 dye displacement fluorescence. inhibition, % at 3 µM. 370,000 tested, 1.3% active;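 active = inhibition above the plate cutoff, the mean of all test compounds on that plate plus 3 SD, cut at about 35% in these data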;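 also: 0% = DMSO alone and 100% = 100 µM mitoxantrone as full dye displacement; higher means more dye released from RNA so lower well fluorescence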
DNMT1 block: human DNMT1 methyltransferase inhibitors, primary screen, biochemical, molecular beacon, fluorescence, HinP1I cleavage, uHTS; DNA (cytosine-5)-methyltransferase 1 (Homo sapiens), P26358; inhibition (reported as % activation of signal), % at 10 µM; 360,000 tested, 0.83% active; AID 588458, 2011; in the data active = inhibition above about 50%
PG9 binder: binders of HIV-1 gp120 antibody PG9, primary screen, biochemical, TR-FRET; HIV-1 gp120 / PG9 antibody interaction; TR-FRET gp120-PG9 antibody binding; inhibition, % at 6.7 µM; 360,000 tested, 0.43% active; AID 624416, 2012; in the data active = inhibition above about 8.5%
UHRF1 MBD2 ctr: UHRF1 methylated DNA binding inhibitors, primary screen, counter-screen for MBD2 inhibitor project, biochemical, TR-FRET, human UHRF1, single concentration; E3 ubiquitin-protein ligase UHRF1 (Homo sapiens), Q96T88; UHRF1 binding to methylated oligo; inhibition, % at 4.4 µM; 370,000 tested, 0.75% active; AID 687016, 2013; in the data active = inhibition above about 21%;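 also: UHRF1 SRA domain binding a hemimethylated CpG hairpin DNA probe; 0% = median of test compound wells and 100% = reference inhibitor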
rCAG bind conf: small molecules binding CAG repeat RNA – biochemical, fluorescence, confirmation; 4,300 tested, 70% active; AID 652065, 2013; r(CAG) RNA repeat, TO-PRO-1 dye displacement fluorescence; inhibition, % at 3 µM; shares compounds with rCAG binder;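 active = inhibition above a per-plate cutoff, the mean inhibition of sample wells plus 3 SD, cut at about 35% in these data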;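 also: loss of TO-PRO-1 fluorescence as compound displaces dye from 1x1 AA loop RNA; 0% = DMSO only wells and 100% = 100 µM mitoxantrone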
DNA CAG counter: displacement of TO-PRO-1 from CAG DNA duplex, counter-screen for rCAG RNA repeat binder project, biochemical, fluorescence, TO-PRO-1 dye, d(CAG) DNA oligo. shares compounds with rCAG binder. d(CAG) DNA oligo TO-PRO-1 dye displacement. inhibition, % at 3 µM. 4,300 tested, 94% active. AID 652068, 2013;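 active = inhibition above its plate's cutoff, the mean test-well inhibition plus 3 SD, cut at about 4.8% in these data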;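 also: 0% = DNA dye mix with DMSO and 100% = 100 µM mitoxantrone; hits displace the dye from DNA and so lower well fluorescence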
DNA CAG DR: inhibitors of DNA CAG/GTC TO-PRO-1 complex, dose response, counter-screen for rCAG RNA repeat binder project, biochemical, fluorescence, TO-PRO-1 dye | IC50, µM | shares compounds with rCAG binder | 250 tested, 20% active | AID 686960, 2013 | DNA CAG/GTC duplex TO-PRO-1 dye displacement fluorescence; in the data active = IC50 below about 10 µM
The depositor's hits bear a star; i = inactive; x = no result given. In the library only some 3.5% were active in any assay of this set; here they are far more common.

SMILES	LEDGF integ inh	MBD2 inh	rCAG binder	DNMT1 block	PG9 binder	UHRF1 MBD2 ctr	rCAG bind conf	DNA CAG counter	others
COCc1nnc(NC(=O)c2ccc(S(=O)(=O)N3CCCc4ccccc43)cc2)o1	1	3	25	-2	1	-7	x	x
Cc1ccc(C(=O)Nc2nc(=O)n(C(=O)c3ccccc3Cl)s2)cc1	-2	-2	48*	1	0	-3	63*	17*
Cc1cc(NS(=O)(=O)c2ccc(NC(=O)C(C)Oc3ccccc3Cl)cc2)no1 (stereo unspecified)	-1	-1	36*	2	2	1	19	3
N#CC1=C(S)N(c2ccccc2)C(c2ccc(-c3ccc(Cl)c(Cl)c3)o2)NC1=O (stereo unspecified)	6	-3	84*	-11	-2	-7	91*	79*
O=C(Nc1cccc(Cl)c1)Nc1nc(-c2ccccc2)cs1	2	-3	50*	5	-1	1	21	20*
CN(C)c1ccc(-c2nn3c(-c4ccco4)nnc3s2)cc1	4	-1	10	x	x	-6	x	x
COc1ccc(OC)c(NC(=O)CSc2nc(=O)n(Cc3ccccn3)c3c2CCC3)c1	-1	-1	-6	0	-2	-1	x	x
NC(=O)C1C(=O)c2ccccc2C1(C[N+](=O)[O-])c1ccccc1 (stereo unspecified)	12	-7	5	-9	-1	-6	x	x
Cc1ccc(NC(=O)CN2C(=O)S/C(=C/c3ccc(O)c([N+](=O)[O-])c3)C2=O)cc1C	0	-2	94*	-9	-4	-2	80*	46*
COC(=O)C/C=C/[C@@H](C)[C@H](NC(=O)OCC(Cl)(Cl)Cl)c1ccc(-c2ccccc2)cc1	-6	0	7	x	x	0	x	x
COc1ccc(-c2csc(C(C#N)=C(O)CSc3nccn3C)n2)cc1OC	4	-5	54*	-2	1	-6	23	7.2*
Cc1ccc(-c2nc3cccnc3s2)cc1NC(=O)c1ccco1	1	-4	10	0	-1	-2	x	x
CCNC(=S)NNC(=O)c1cc(-c2cccc(OC)c2)nc2ccccc12	0	-5	11	4	-1	0	x	x
Cc1c(C(=O)NNC(=S)Nc2ccc(S(N)(=O)=O)cc2)oc2ccccc12	-4	-2	52*	0	-2	-3	32	11*
COc1cccc(C(=O)N[C@H](C(=O)N2CCC[C@H]2C(=O)NCc2ccccc2)C(C)C)c1	2	-2	0	x	3	2	x	x
Cc1ccccc1C(=O)Nc1cccc(C(=O)N/N=C/c2cc(Cl)cc([N+](=O)[O-])c2O)c1	-10	-7	87*	-7	-3	-9	73*	36*
O=c1nc2ccc(Cl)cn2c2ccc(S(=O)(=O)N3CCCCC3)cc12	-9	-2	41*	-6	2	1	8	4.4*
CC1(C(=O)NS(=O)(=O)Cc2ccccc2)CCN1C(=O)Cc1ccc(-c2ccccc2)cc1 (stereo unspecified)	3	5	58*	5	0	0	50*	14*
COc1cc2c3c(n(C)c(=O)c2cc1OC)-c1cc2c(cc1C3=O)OCO2	x	x	x	-3	x	x	x	x
O=C(Cn1nnc(-c2cccc(C(F)(F)F)c2)n1)NNS(=O)(=O)c1cccc(C(F)(F)F)c1	5	9	54*	3	2	3	38*	10*
CS(=O)(=O)N(Cc1ccccc1)c1ccc(C(=O)Nc2ccccc2C(=O)O)cc1	1	3	65*	-5	-1	3	57*	13*
CC1(C(=O)NS(=O)(=O)c2ccc3ccccc3c2)CCN1C(=O)CC1CCCCC1 (stereo unspecified)	5	-2	39*	-1	0	-1	57*	20*
CCc1nn2c(=O)cc(COC(=O)c3cc(Cl)c(OC)c(OC)c3)nc2s1	1	-3	3	4	0	-2	x	x
CC(C)(C)c1ccc(CC(=O)N2CCC2(C)C(=O)NS(=O)(=O)c2cccc(OC(F)F)c2)cc1 (stereo unspecified)	0	-3	52*	0	1	-1	41*	9.7*
C/C=C/C(=O)Nc1cccc(C2=NOC3(C2)C[C@@H](C(N)=O)N(C(=O)c2cc([N+](=O)[O-])cc([N+](=O)[O-])c2C)C3)c1 (stereo partly specified)	3	1	24	4	0	4	x	x
SMILES	LEDGF integ inh	MBD2 inh	rCAG binder	DNMT1 block	PG9 binder	UHRF1 MBD2 ctr	rCAG bind conf	DNA CAG counter	others
CN(C)CCC(=O)C(Cc1ccccc1)c1ccccc1 (stereo unspecified)	7	-2	35*	3	-1	3	-1	-1
O=C(CN1CCCc2ccccc21)NCc1ccc(Cl)cc1	-2	7	5	x	x	2	x	x
COc1cc(C)ccc1S(=O)(=O)NC(=O)C1(C)CCN1C(=O)Cc1ccccc1Cl (stereo unspecified)	3	2	5	2	0	1	x	x
O=C1CCCN1C(=O)CSc1nnnn1-c1cccc(F)c1	2	-1	2	2	-1	4	x	x
Cc1ccc2nc(-c3ccco3)c(Cc3ccccc3C(F)(F)F)n2c1	1	10	10	x	0	16	x	x
COc1ccc(-c2nc3ccc(Br)cn3c2Cc2ccccc2C(F)(F)F)cc1OC	6	-1	43*	-19	-1	2	19	4.8*
C=CCN(C)CC#Cc1ccc(C)cc1	-2	5	-1	x	x	1	x	x
O=C(O)c1cc(-c2ccc3ccccc3c2)nc2ccc(F)cc12	0	-3	37*	-3	-2	0	19	4
